Assay results as given in PubChem BioAssay AID1508600 (Functional Genomics Laboratory (NCATS/FGL), 2020).
Screen size: about 53,000 sequences; about 3,700 (7%) were called active.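 Rule for the calls: active = gene knockdowns whose robust z-score for IL-1 alpha signal is at least 2 or at most -2, so actives lie on both sides; inactive = the rest.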 The entries come from a sample that favours actives as a whole.

Assay: Components of the Cytosolic LPS Sensing Pathway: Gene Identification via Genome-wide siRNA Screen;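 note: robust z of the log signal after scaling to non-targeting control siRNA wells of the plate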
Conditions: RAW264.7 macrophages, IL-1a HTRF, actives lie on both sides, screened at 100 nM (by protocol), cells primed 5 h with Pam3CSK4 first
How it was run: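 Supernatant IL-1a by HTRF from RAW264.7 cells primed with Pam3CSK4 (5 hours) and transfected with LipidA (24 hour) after 48h siRNA knockdown at 100 nM; cell viability checked with CellTiter-Glo.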

z-score, inactive:
CCAAGGACUCUCAUCUGUUTT against Zfp474 -0.712, GGGACAAAAUUAUUCCUCCTT against Med14 -0.977, GCGGCAACAUUCAAAGUGGTT against Itgb2l -1.94, UUGGCUGCAUUAUCAUGAGTT against Olfr311 -0.419, CGGCAGAUGCAUUCAGGAUTT against Ccdc125 0.0172, GCGUGGCUGUCAUGUAUUUTT against Olfr231 0.247, GCUCGUGGCAUGUCUCUAUTT against Doc2g 0.379, GGUGACUUGUAAAGAUUUUTT against Dstn 0.234, GGAACUGCUCAUAAAAACATT against Evi2b 0.0355, GGAAUGUCACUUUGACUCUTT against Arxes1 -0.533, CCUACCAUACCAUGAGCAGTT against Pou4f3 1.52, GGAGUGAAGAUCUGAUUGCTT against Aaas -1.63, GGUCGGUUGCUUUAGUGAATT against Magee2 1.42, GGUCGUUUCUAUGAUUGGCTT against Olfr589 0.568, GCCAUAAGAUGCUACAGUGTT against Tubb6 1.53, CCACCAUUUAUAUUUGGUUTT against Slc35g1 -0.298, GCUGUUCGUGAGGAUAACCTT against Yipf1 1.2, GGGCGACAUCUUUAGCAAATT against Sh3bp4 -0.0472, GGUGGAAGAUUAGUGACUUTT against Trim38 1.63, CCACUAAUAGUCGUAGAAUTT against Dand5 0.535, GCGUGGACGAAUGGAAACATT against Mapk13 -0.942, GGUCAACCAUUCCUCUUGATT against Ccdc9b 0.409, GGAAUCAAAGAUGGAGAGGTT against Galnt3 -0.409, CGCUUUAGUGACUUUCAAATT against Metrnl -0.583, GGGAUUAUACUAAUCCAACTT against Wdr45 1.24, GGGUCUACGAAGAAUAGGGTT against Cxcl14 0.744, GGAACCUCCUUAUUCAAUGTT against Rspry1 0.0592, GGCCCACAAGGCUGUUUUGTT against Zfp131 0.459, GGAUCCUCUUCUAUCUUUATT against Pycr1 -1.27, GGUCGCUAUUAAGAUCAUUTT against Mark4 0.491, GGAAUUGCACUUUUCCAAUTT against Phlda1 0.481, GGAAAUAAAUGGCAGCAUGTT against H2-T3 1.47, GGCCCAGGAUAUUUUAGUUTT against Atg9b -0.553, GCCUUAUCCUGAGAAUGGCTT against Lrrc47 -0.61, CCACGACACGCAAGAUGAGTT against Fzd8 -0.756, GGUUUCUUCUUCUGUUCAUTT against Ostc 1.13, GCUUACCUUGUUCUUAAAGTT against D2hgdh -1.62, GCUUACCUGCUGUCUUAAUTT against F630003A18Rik 0.42, GGCCAUGAUUUACGACGACTT against C1qtnf4 -1.22, GCACAACGGUUCGUUGUUATT against 4933427E11Rik -1.17, GGUUACUAGAAAAGUGUUGTT against Olfr1489 1.41, GGGACAACACAUUAACUUATT against Uckl1 1.41, CCUCUCAGAUUUUCACAUATT against Zfp599 1.36, GGACCAUUCUUGCGUUCGUTT against Cacng7 1.66, GUCCUGGAAGAAAUGAGAATT against Ifna4 0.781, GCUAUCUCUGCUAAUAAAGTT against Col6a1 -0.203, GGCGGAACACAUGACUAGGTT against Ilf3 0.189, GGUAAAGUUGCUUAAUUAGTT against Msl3l2 0.944, GGCAGUCAUUACCUAUCAGTT against Atp7b -0.271, GGUUAAGUUCCUCUGGAACTT against Pnliprp2 -0.0719, GGGAAAUGCUUCUAAAAAUTT against Pcdhb11 0.377, GGACUCUUUUAUGAGUUUGTT against Lims1 0.757, GGGCACCUUAUACCAUAGATT against Bfar 0.345, GGAUGGGUCAAUGUUCUACTT against V1rb6 0.232, GGAAUGUUCCUUCGAGCAGTT against Ccdc28b -0.197, CCUCAUCGAUGCACUACCCTT against Lrfn4 -0.338, GGUGGUGAUAAGCUUCCUCTT against Olfr1417 -1.87, CCAUUUUAACCAAUGGUGUTT against Olfr572 -1.06, AGGGCACAAAAGGUGACAATT against Rph3al -0.887, AAGGAAGUCUGUCCAAGGUTT against Olfr192 -0.284, GGUUGUCAUAAUCUUGUUATT against Irgq -0.59, GGGAAGGACUGUAAGAAAATT against Dipk1a -0.252, GACACUGUCAAAUUAUGGATT against Vmn1r74 -0.581, GGUACUGGAAAGAAAUGAGTT against Exph5 0.356, GGGUGAAUUCUGUCUAUGUTT against Far1 0.0586, GAUGUGUUAACUACACCGATT against Pyy 0.983, CCGAGGUGAUUAGGAUAACTT against Traf3ip1 -0.694, GCAUGUGUACCAUUUACCUTT against Prdx1 1.87, CCAUCGACUGUUUCAUCCUTT against Olfr987 -0.915, GGACGGUCCUCUUAAAAGATT against Chat -0.394, CCAGUGGUAUGAGGUUGAATT against Cpne3 0.238, GGGCCUGAUUUGUCCUCACTT against Sytl1 -1.57, GCGAUGUGGACAGAAGUACTT against Cyba 1.01, GGAAAACCAGCUAAUUAUCTT against Ptger3 -0.23, GGAUCCUAGCCUUUUAUCATT against Cep70 -1.11, GGACUCGUUCCACUAUCAUTT against Naa20 0.33, GCUCGAUCAUGGGCCUAUATT against Crls1 -0.189, AUACGAUUUUUGUACUGCUTT against Defa4 0.305, CCCAUCGAUCCAUCACAUUTT against Olfr63 -1.47, GCACAAGAGGUAUCCUUGCTT against Gm5111 0.000682, GGACAACCAAGGAAGAAACTT against Fam205c 0.816, GGGAAACUCUGUCCAAUUGTT against Eif2d 0.402, GGAUUAGACUGUCUUCAGCTT against Rnf144a -0.496, GCCCUUACUUAGGUCUAGGTT against Kctd12 -0.522

z-score, active:
GCUCGAGGACUAUAUGAAUTT against Xrcc1 2.03, GCUCACCUGAGUCAAUGAUTT against Nr5a2 -2.25, GCGAGAAUUCUCUUCCAAUTT against Gsx2 2.33, CGCAGCUUUCUAUACUGGCTT against Ngf 2.41, GGCAAAAAAAACUGCUAUATT against Adgrg7 3.36, CGACUACAAUGGGCUCAAGTT against Kifc3 -2.1, GGAGAUUCAUCGCUACCUUTT against Ccna1 2.46, GGUGAUGAUGUCAUACAAATT against Cav1 3.12, CGAAAUCAGAACCUGGGAATT against Hacd3 2.73, GCCGUAUGGCAGGUAUUUUTT against Tmem266 3.27, CGACAAGCUGUACCUCUACTT against Rfx5 3.41, GGCAAAGGAUCCAAGUUUGTT against Tmem123 2.81, GGAAAUAUAUGUCAUGUCATT against Nars 2.37, CGUCCAUAGAACAAUUGCATT against Rnase12 2.82, CCCUAGUUACCAAUUCCACTT against Olfr293 2.61, CCUGAAAACCAUGCAAUACTT against Tas2r125 -2.37, CCAAAGCCUGAAAUGGUGGTT against Cxcr4 -2.36, CCCUAACUUAAUAAAACCUTT against Triobp -2.41, GGUCAAUGCUGUUUUUGUUTT against Mxi1 2.41, GGCUUUUGGUCUGAGAUGCTT against Snf8 -2.04, CCUCUUAUAUGCAUGUGGCTT against Olfr410 -2.13, GGUAAUAUUUCGUGCUUUATT against Lamb1 2.1, GGUUCACAGAUGAUACCUUTT against Rab18 4.59, CCAGCAUCUACUGUCUGACTT against Sstr1 4.2
